# Records with an inconclusive call do not appear. Active and inactive are the calls of the source. The calls were made as follows: active = hit-call score of the fitted dose curve at least 0.9, where 1 is the maximum; inconclusive = response in the unintended direction; inactive = score below 0.9.
# Target: human Caspase 4 (CASP4), CASP4 (gene 837) (UniProt P49662)
# Assay: NVS_ENZ_hCASP4: NovaScreen (NVS) Enzymatic Assay for human Caspase 4 (CASP4) (AID 2283143)
# Summary of the method: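 Compounds were first tested in duplicate at 25 uM, and hits were titrated singly to a 50 uM maximum. Recombinant protease from E. coli was read by fluorescence 2 h post-dose, and activity loss was fitted against the DMSO baseline.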
# Chain of human Caspase 4 (CASP4), CASP4 (gene 837) (P49662 whole entry, looked up): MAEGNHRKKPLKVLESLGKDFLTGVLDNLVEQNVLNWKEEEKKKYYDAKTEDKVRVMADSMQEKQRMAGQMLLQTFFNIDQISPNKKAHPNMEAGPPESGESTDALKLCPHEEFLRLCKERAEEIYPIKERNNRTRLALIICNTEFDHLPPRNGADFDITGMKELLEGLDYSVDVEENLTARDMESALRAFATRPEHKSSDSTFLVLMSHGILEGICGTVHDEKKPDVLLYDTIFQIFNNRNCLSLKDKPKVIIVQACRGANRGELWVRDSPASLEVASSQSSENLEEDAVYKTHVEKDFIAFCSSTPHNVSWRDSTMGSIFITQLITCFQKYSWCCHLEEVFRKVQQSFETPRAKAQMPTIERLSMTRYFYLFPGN
SMILES,outcome,AC50
CCc1c(C(=O)NN2CCCCC2)nn(-c2ccc(Cl)cc2Cl)c1-c1ccc(Br)cc1,inactive,
O=c1c(O)c(-c2ccc(O)c(O)c2)oc2cc(O)cc(O)c12,inactive,
CCOc1ccc2c(c1)C(C)=CC(C)(C)N2,,15.1 µM (active)
Cc1ccc(C(C)C)c(O)c1,inactive,
Cc1nc(-c2ccc3c(c2)CCN(CCC2CCC(NC(=O)/C=C/c4ccc(F)cc4)CC2)CC3)no1 (configuration not stated),inactive,
Nc1ccc2c(c1)C(=O)c1ccccc1C2=O,,18.9 µM (active)
COc1cc(S(=O)(=O)O)c(C)cc1N=Nc1c(O)ccc2cc(S(=O)(=O)O)ccc12,,25 µM (active)
CCCCc1ccc2c(n1)[C@@H](c1ccc(OC)cc1C[C@H](C)C(=O)O)[C@H](C(=O)O)[C@H]2c1ccc2c(c1)OCO2,inactive,
COc1cc(-c2nc(NC(=O)c3cc4cc(C)cc(C)c4n3CC(=O)O)sc2CCC2CCCCC2)c(OC)cc1Cl,,14.3 µM (active)
Cc1cccc([N+](=O)[O-])c1C,inactive,
COc1ccc(S(=O)(=O)N2C(=O)[C@@](c3ccccc3OC)(N3C[C@H](O)C[C@H]3C(=O)N(C)C)c3cc(Cl)ccc32)c(OC)c1,inactive,
CC1=C(/C=C/C(C)=C/C=C/C(C)=C/CO)C(C)(C)CCC1,inactive,

# Target: human Caspase 8 (CASP8), CASP8 (gene 841) (UniProt Q14790)
# Assay: NVS_ENZ_hCASP8: NovaScreen (NVS) Enzymatic Assay for human Caspase 8 (CASP8) (AID 2283146)
# Description: NVS_ENZ_hCASP8 is a biochemical, single-readout assay that uses extracted gene-proteins from E. coli in a cell-free assay. Measurements were taken 1 hour after chemical dosing in a 96-well plate.NVS_ENZ_hCASP8 is one of one assay component(s) measured or calculated from the NVS_ENZ_hCASP8 assay. It is designed to make measurements of enzyme activity, a form of enzyme reporter, as detected with fluorescence intensity signals by Fluorescence technology.Data from the assay component NVS_ENZ_hCASP8 was analyzed into 1 assay endpoint. This assay endpoint, NVS_ENZ_hCASP8, was analyzed in the positive analysis fitting direction relative to DMSO as the negative control and baseline of activity. Using a type of enzyme reporter, loss-of-signal activity can be used to understand changes in the enzymatic activity as they relate to the gene CASP8. Furthermore, this assay endpoint can be referred to as a primary readout, because this assay has produced multiple assay endpoints where this one serves a enzymatic activity function. To generalize the intended target to other relatable targets, this assay endpoint is annotated to the protease intended target family, where the subfamily is cysteine protease.
# Binding assays used specific radioligands (tritiated, iodinated) with non-radioactive competitive displacement ligands in agonist or antagonist protocols (as indicated) and various reference compounds and inhibitors to titrate specific binding to receptors and transporters. Most enzyme assays (CYPs, kinases, phosphatases, proteases, HDACs) used recombinant protein and specific substrates (fluorescence mostly, some colorimetric and radioactive) and inhibitors, followed by a biochemical separation of substrate and product. All assays for the biochemical HTS were initially run in duplicate at a single concentration (10 uM for CYP450 assays and 25 uM for all others). […] Each assay was run with positive and negative controls, and concurrent controls on every plate. The follow-up (secondary) screen tested active chemical-pairs in concentration series, as well as a few additional assays not tested in the primary screen, some selected negative inactives, and several cases re-run in the concentration series for confirmatory purposes.
# Chain of human Caspase 8 (CASP8), CASP8 (gene 841) (Q14790 whole entry, looked up): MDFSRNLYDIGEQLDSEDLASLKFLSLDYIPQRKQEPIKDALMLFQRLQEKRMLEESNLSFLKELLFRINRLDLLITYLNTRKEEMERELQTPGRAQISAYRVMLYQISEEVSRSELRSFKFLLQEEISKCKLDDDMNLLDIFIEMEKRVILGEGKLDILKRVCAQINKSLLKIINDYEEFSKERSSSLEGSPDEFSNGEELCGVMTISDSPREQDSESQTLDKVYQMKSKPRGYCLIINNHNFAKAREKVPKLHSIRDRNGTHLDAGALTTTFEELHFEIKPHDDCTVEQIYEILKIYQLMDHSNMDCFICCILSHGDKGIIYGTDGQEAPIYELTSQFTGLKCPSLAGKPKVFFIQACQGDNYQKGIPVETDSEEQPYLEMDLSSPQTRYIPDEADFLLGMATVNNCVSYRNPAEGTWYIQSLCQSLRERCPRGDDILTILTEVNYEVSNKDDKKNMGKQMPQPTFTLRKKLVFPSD
SMILES,outcome,AC50
CC1(C)CC(N=C=O)CC(C)(CN=C=O)C1 (configuration not stated),inactive,
CNC(=O)[C@H]1O[C@@H](n2cnc3c(NCc4cc(Cl)ccc4OCc4cc(C)no4)ncnc32)[C@H](O)[C@@H]1N,inactive,
O=C(O)Cc1ccccc1Nc1c(Cl)cccc1Cl,,12.3 µM (active)
FC(F)(F)C(F)(F)C(F)(F)C(F)(F)C(F)(F)C(F)(F)CCI,inactive,

# Target: human Casein Kinase 1-delta (CK1D), CSNK1D (gene 1453) (UniProt P48730)
# Assay: NVS_ENZ_hCK1D: NovaScreen (NVS) Enzymatic Assay for human Casein Kinase 1-delta (CK1D) (AID 2283148)
# Summary of the method: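 Recombinant human CK1-delta, cell-free; fluorescent substrate with electrophoretic mobility-shift separation of product, read 1 h after dosing. Single 25 uM duplicate screen, then concentration-response up to 50 uM; loss of signal vs DMSO.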
# Chain of human Casein Kinase 1-delta (CK1D), CSNK1D (gene 1453) (P48730 whole entry, looked up): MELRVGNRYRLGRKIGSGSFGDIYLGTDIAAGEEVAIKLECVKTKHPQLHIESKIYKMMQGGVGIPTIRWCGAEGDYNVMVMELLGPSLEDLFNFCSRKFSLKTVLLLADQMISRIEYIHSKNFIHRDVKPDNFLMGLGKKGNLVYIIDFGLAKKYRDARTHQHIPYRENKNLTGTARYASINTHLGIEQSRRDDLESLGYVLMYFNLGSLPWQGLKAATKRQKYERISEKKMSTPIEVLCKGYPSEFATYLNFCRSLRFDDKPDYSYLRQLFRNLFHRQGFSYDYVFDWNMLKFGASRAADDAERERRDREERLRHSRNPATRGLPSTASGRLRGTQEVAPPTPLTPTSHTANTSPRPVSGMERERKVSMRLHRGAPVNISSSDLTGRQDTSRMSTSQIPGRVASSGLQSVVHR
SMILES,outcome,AC50
O=C(OCCCCCOC(=O)c1ccccc1)c1ccccc1,inactive,
Cc1ccccc1Cl,inactive,
CC(=O)C(C)=CC1C(C)=CCCC1(C)C (configuration not stated),inactive,
NCCO,inactive,
Cc1ccc2ncccc2c1,,4.96 µM (active)
CC1=C(/C=C/C(C)=C/C=C/C(C)=C/CO)C(C)(C)CCC1,inactive,

# Target: human Colony Stimulating Factor 1 Receptor (CSF1R), CSF1R (gene 1436) (UniProt P07333)
# Assay: NVS_ENZ_hCSF1R: NovaScreen (NVS) Enzymatic Assay for human Colony Stimulating Factor 1 Receptor (CSF1R) (AID 2283150)
# Description: NVS_ENZ_hCSF1R is a biochemical, single-readout assay that uses extracted gene-proteins in a cell-free assay. Measurements were taken 1 hour after chemical dosing in a 384-well plate.NVS_ENZ_hCSF1R is one of one assay component(s) measured or calculated from the NVS_ENZ_hCSF1R assay. It is designed to make measurements of enzyme activity, a form of enzyme reporter, as detected with fluorescence intensity signals by Fluorescence and electrophoretic mobility shift technology.Data from the assay component NVS_ENZ_hCSF1R was analyzed into 1 assay endpoint. This assay endpoint, NVS_ENZ_hCSF1R, was analyzed in the positive analysis fitting direction relative to DMSO as the negative control and baseline of activity. Using a type of enzyme reporter, loss-of-signal activity can be used to understand changes in the enzymatic activity as they relate to the gene CSF1R. Furthermore, this assay endpoint can be referred to as a primary readout, because this assay has produced multiple assay endpoints where this one serves a enzymatic activity function. To generalize the intended target to other relatable targets, this assay endpoint is annotated to the kinase intended target family, where the subfamily is receptor tyrosine kinase.
# Binding assays used specific radioligands (tritiated, iodinated) with non-radioactive competitive displacement ligands in agonist or antagonist protocols (as indicated) and various reference compounds and inhibitors to titrate specific binding to receptors and transporters. Most enzyme assays (CYPs, kinases, phosphatases, proteases, HDACs) used recombinant protein and specific substrates (fluorescence mostly, some colorimetric and radioactive) and inhibitors, followed by a biochemical separation of substrate and product. All assays for the biochemical HTS were initially run in duplicate at a single concentration (10 uM for CYP450 assays and 25 uM for all others). Assay-chemical combinations meeting a pre-defined threshold (e.g., 30% inhibition and other criteria defined below) were then run in singleton concentration-response format with maximum concentration of 20 uM for CYPs and 50 uM for all others. Each assay was run with positive and negative controls, and concurrent controls on every plate. The follow-up (secondary) screen tested active chemical-pairs in concentration series, as well as a few additional assays not tested in the primary screen, some selected negative inactives, and several cases re-run in the concentration series for confirmatory purposes.
# Chain of human Colony Stimulating Factor 1 Receptor (CSF1R), CSF1R (gene 1436) (P07333 whole entry, looked up): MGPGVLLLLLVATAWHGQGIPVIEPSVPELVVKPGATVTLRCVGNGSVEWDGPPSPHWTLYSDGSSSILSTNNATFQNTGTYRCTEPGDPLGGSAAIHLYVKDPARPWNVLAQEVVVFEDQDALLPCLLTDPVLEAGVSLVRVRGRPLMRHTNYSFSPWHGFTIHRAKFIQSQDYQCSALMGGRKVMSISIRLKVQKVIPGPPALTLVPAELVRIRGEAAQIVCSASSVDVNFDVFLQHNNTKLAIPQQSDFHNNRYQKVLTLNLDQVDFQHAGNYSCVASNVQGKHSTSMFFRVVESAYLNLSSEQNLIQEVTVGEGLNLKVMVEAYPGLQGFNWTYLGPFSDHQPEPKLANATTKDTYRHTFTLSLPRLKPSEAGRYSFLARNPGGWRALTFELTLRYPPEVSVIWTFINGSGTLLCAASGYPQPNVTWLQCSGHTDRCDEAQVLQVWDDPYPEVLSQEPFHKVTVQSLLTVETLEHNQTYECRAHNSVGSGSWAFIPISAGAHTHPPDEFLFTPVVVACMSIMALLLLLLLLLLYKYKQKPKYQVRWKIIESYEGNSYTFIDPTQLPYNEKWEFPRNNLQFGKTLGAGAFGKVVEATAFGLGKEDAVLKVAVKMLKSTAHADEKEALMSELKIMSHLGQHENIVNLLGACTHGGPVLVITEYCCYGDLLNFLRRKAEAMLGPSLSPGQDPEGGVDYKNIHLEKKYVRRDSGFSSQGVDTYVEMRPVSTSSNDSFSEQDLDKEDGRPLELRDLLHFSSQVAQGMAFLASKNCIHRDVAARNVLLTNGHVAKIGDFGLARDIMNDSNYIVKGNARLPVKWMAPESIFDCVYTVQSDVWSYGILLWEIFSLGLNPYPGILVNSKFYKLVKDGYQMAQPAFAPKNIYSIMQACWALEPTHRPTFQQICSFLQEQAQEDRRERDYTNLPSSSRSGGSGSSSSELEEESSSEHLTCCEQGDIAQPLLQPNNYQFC
SMILES,outcome,AC50
CCc1c(C(=O)NN2CCCCC2)nn(-c2ccc(Cl)cc2Cl)c1-c1ccc(Br)cc1,inactive,
CC(=O)Oc1ccccc1C(=O)O,inactive,
O=C(OCCCCCOC(=O)c1ccccc1)c1ccccc1,inactive,
CCOc1ccc2c(c1)C(C)=CC(C)(C)N2,,25 µM (active)
FC(F)(F)C(F)(F)C(F)(F)C(F)(F)C(F)(F)C(F)(F)CCI,inactive,
NS(=O)(=O)c1cc2c(cc1Cl)NCNS2(=O)=O,inactive,

# Target: human Dual Specificity Protein Phosphatase 3 (DUSP3), DUSP3 (gene 1845) (UniProt P51452)
# Assay: NVS_ENZ_hDUSP3: NovaScreen (NVS) Enzymatic Assay for human Dual Specificity Protein Phosphatase 3 (DUSP3) (AID 2283152);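 also: phosphatase activity of recombinant human DUSP3 on a fluorogenic substrate without cells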
# Summary of the method: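 Cell-free fluorescence-intensity enzyme activity assay with recombinant protein and substrate; loss of signal fitted relative to DMSO baseline. Primary screen in duplicate at 25 uM, actives then run in concentration series; measured 0 h after dosing.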
# Chain of human Dual Specificity Protein Phosphatase 3 (DUSP3), DUSP3 (gene 1845) (P51452 whole entry, looked up): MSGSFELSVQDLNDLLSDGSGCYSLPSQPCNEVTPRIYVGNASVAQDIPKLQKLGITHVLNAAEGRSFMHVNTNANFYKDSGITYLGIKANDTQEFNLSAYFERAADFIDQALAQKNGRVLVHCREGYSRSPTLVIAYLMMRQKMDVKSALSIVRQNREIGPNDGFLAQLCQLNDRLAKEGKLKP
SMILES,AC50,outcome
CCCCC(CC)COC(=O)CC(C(=O)OCC(CC)CCCC)S(=O)(=O)O (configuration not stated),14.7 µM (active),
Nc1ccccc1N,16.4 µM (active),
Oc1ccc2c(c1)OC[C@@H](N1CCC(O)(c3ccc(F)cc3)CC1)[C@H]2O,,inactive
COc1cc(-c2nc(NC(=O)c3cc4cc(C)cc(C)c4n3CC(=O)O)sc2CCC2CCCCC2)c(OC)cc1Cl,1.23 µM (active),
CCCCCCCCCCCCCCCCCC(=O)O,19.6 µM (active),

# Target: human Elastase, ELANE (gene 1991) (UniProt P08246)
# Assay: NVS_ENZ_hElastase: NovaScreen (NVS) Enzymatic Assay for human Elastase (AID 2283153)
# Summary of the method: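 Concentration-response to 50 uM max, run singly for chemicals passing a threshold (e.g., 30% inhibition) in a duplicate 25 uM single-point screen. Neutrophil-derived human elastase, absorbance read-out of enzyme activity at 1.5 h; DMSO baseline.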
# Chain of human Elastase, ELANE (gene 1991) (P08246 whole entry, looked up): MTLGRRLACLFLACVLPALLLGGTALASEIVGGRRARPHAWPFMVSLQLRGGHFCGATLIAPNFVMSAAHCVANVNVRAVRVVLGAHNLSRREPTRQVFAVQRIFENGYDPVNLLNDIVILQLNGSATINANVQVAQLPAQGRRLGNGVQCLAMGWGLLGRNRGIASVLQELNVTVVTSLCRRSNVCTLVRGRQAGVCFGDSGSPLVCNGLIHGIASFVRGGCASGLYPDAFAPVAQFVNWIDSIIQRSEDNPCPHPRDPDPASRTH
SMILES,outcome,AC50
CCc1c(C(=O)NN2CCCCC2)nn(-c2ccc(Cl)cc2Cl)c1-c1ccc(Br)cc1,inactive,
O=c1c(O)c(-c2ccc(O)c(O)c2)oc2cc(O)cc(O)c12,inactive,
CCCCC(CC)COC(=O)CC(C(=O)OCC(CC)CCCC)S(=O)(=O)O (configuration not stated),,25 µM (active)
Cc1nc(-c2ccc3c(c2)CCN(CCC2CCC(NC(=O)/C=C/c4ccc(F)cc4)CC2)CC3)no1 (configuration not stated),,18.3 µM (active)
Nc1ccc2c(c1)C(=O)c1ccccc1C2=O,,15.5 µM (active)
COc1cc(-c2nc(NC(=O)c3cc4cc(C)cc(C)c4n3CC(=O)O)sc2CCC2CCCCC2)c(OC)cc1Cl,,5.61 µM (active)
CCCCCCCCCCCCCCCCCC(=O)O,,7.85 µM (active)
CC1=C(/C=C/C(C)=C/C=C/C(C)=C/CO)C(C)(C)CCC1,,21.8 µM (active)

# Target: human Esterase Plasma (ES), BCHE (gene 590) (UniProt P06276)
# Assay: NVS_ENZ_hES: NovaScreen (NVS) Enzymatic Assay for human Esterase Plasma (ES) (AID 2283157)
# Summary of the method: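 Human plasma-derived enzyme, cell-free, colorimetric readout at 0.25 h. Primary screen 25 uM in duplicate; hits (e.g. ≥30% inhibition) rerun singleton up to 50 uM. DMSO = negative control/baseline.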
# Chain of human Esterase Plasma (ES), BCHE (gene 590) (P06276 whole entry, looked up): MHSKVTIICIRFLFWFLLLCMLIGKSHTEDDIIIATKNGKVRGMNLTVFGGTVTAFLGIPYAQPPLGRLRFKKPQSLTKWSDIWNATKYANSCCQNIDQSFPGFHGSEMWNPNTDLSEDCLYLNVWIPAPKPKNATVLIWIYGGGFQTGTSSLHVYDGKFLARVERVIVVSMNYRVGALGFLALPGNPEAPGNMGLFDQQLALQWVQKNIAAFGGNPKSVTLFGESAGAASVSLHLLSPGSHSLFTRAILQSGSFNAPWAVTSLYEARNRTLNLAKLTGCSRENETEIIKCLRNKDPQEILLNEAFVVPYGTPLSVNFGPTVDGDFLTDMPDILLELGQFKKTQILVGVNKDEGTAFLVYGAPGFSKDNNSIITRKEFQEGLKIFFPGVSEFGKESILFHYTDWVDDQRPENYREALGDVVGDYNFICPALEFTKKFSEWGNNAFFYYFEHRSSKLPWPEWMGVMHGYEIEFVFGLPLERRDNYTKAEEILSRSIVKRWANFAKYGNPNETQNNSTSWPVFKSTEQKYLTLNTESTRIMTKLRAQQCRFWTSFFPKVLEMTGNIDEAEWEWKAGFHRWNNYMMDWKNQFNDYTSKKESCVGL
SMILES,outcome,AC50
CCCCC(CC)COC(=O)CC(C(=O)OCC(CC)CCCC)S(=O)(=O)O (configuration not stated),inactive,
FC(F)(F)C(F)(F)C(F)(F)C(F)(F)C(F)(F)C(F)(F)CCI,inactive,
Cc1ccc(C(C)C)c(O)c1,inactive,
Nc1ccccc1N,,17.6 µM (active)
Cc1cccc([N+](=O)[O-])c1C,inactive,

# Target: Glycogen synthase kinase-3 beta (Homo sapiens) (UniProt P49841)
# Assay: NVS_ENZ_hGSK3b: NovaScreen (NVS) Enzymatic Assay for human Glycogen Synthase Kinase-3 beta (GSK3b) (AID 2283165)
# Summary of the method: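 Recombinant enzyme with specific fluorescent substrate, 1 h, product separated by electrophoretic mobility shift. Primary duplicate screen at 25 uM; actives (e.g. 30% inhibition) followed in singleton concentration-response to 50 uM. Signal loss fitted versus DMSO.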
# Chain of Glycogen synthase kinase-3 beta (Homo sapiens) (P49841 whole entry, looked up): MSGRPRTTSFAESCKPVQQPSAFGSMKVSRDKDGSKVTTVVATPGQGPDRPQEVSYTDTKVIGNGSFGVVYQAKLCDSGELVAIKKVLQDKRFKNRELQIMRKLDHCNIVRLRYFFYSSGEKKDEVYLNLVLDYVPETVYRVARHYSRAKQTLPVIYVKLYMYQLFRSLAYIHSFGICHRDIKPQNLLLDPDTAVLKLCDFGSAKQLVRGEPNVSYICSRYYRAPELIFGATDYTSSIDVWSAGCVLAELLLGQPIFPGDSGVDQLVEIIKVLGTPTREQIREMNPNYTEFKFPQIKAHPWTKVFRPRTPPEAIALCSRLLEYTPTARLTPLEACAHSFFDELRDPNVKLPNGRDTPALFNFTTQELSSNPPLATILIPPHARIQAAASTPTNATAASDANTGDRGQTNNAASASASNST
SMILES,outcome,AC50
CCc1c(C(=O)NN2CCCCC2)nn(-c2ccc(Cl)cc2Cl)c1-c1ccc(Br)cc1,inactive,
CC(=O)Oc1ccccc1C(=O)O,inactive,
O=C(OCCCCCOC(=O)c1ccccc1)c1ccccc1,inactive,
O=c1c(O)c(-c2ccc(O)c(O)c2)oc2cc(O)cc(O)c12,,0.073 µM (active)
CCOc1ccc2c(c1)C(C)=CC(C)(C)N2,inactive,
FC(F)(F)C(F)(F)C(F)(F)C(F)(F)C(F)(F)C(F)(F)CCI,inactive,
Nc1ccccc1N,,22.3 µM (active)
NS(=O)(=O)c1cc2c(cc1Cl)NCNS2(=O)=O,inactive,
CC(=O)C(C)=CC1C(C)=CCCC1(C)C (configuration not stated),inactive,
CCCCc1ccc2c(n1)[C@@H](c1ccc(OC)cc1C[C@H](C)C(=O)O)[C@H](C(=O)O)[C@H]2c1ccc2c(c1)OCO2,inactive,
NCCO,inactive,
